# Bioassay records: PubChem BioAssay, several laboratories
# PfHsp90 set2: growth inhibition of PfHsp90-expressing yeast, primary screen, antimalarial PfHsp90 inhibitor project, S. cerevisiae, BacTiter-Glo luminescence, single point, set 2; BacTiter-Glo ATP, 48 h; yeast lacking PDR1 and PDR3 efflux regulators; inhibition, % at 9.4 µM; hit rate 0.32% among 310,000; AID 504621, 2011;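 active = every replicate shows inhibition above about 80%, whatever the replicate mean, limit read from the data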;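 note: 0% = DMSO neutral controls and 100% = 20 µM radicicol positive controls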
# tim23-1 inh: growth inhibitors of tim23-1 mutant yeast, primary screen, luminescence, uHTS; hit rate 1.3% among 330,000; inhibition, % at 20 µM; S. cerevisiae tim23-1 growth, BacTiter-Glo luminescence, 24 h;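 active = growth inhibition of the mutant yeast at or above 50%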;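 note: temperature-sensitive mutant grown at 25 °C; plate controls were DMSO-treated mutant yeast for no effect and medium wells lacking yeast for full effect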
# TIM10 inh: growth inhibitors of isogenic TIM10 control yeast, primary screen, counter-screen for tim10-1 yeast inhibitor project, luminescence, uHTS; S. cerevisiae TIM10 strain growth, BacTiter-Glo luminescence, 24 h; inhibition, % at 10 µM; hit rate 1.4% among 330,000; AID 463195, 2010;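 active = inhibition of 40% or more at the single tested concentration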;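 note: wild-type TIM10 isogenic control strain grown at permissive 25 °C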
# B2AR ag: beta2AR agonists driving receptor internalization, primary screen, cell-based, FAP fluorogen, flow cytometry. Am2.2-beta2AR cells. response, % (test concentration not listed). hit rate 0.43% among 340,000. AID 504454, 2011;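 active = response above a set limit, near 3 SD of response in nonfluorescent compounds, cut at about 42% in these data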
# Target sequence (P07550 whole entry, looked up): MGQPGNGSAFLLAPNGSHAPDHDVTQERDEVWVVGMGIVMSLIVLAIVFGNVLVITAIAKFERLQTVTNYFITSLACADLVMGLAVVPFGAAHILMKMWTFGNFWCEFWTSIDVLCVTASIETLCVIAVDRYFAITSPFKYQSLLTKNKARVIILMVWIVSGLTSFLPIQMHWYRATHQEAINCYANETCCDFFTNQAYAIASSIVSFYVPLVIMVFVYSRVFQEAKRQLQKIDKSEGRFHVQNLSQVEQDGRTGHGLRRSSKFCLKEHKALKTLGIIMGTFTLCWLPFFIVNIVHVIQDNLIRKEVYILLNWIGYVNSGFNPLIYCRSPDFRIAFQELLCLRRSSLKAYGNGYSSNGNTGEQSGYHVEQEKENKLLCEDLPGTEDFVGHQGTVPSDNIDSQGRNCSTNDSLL
# tim10-1 inh: growth inhibitors of tim10-1 mutant yeast, primary screen, luminescence, uHTS; inhibition, % at 20 µM; S. cerevisiae tim10-1 ts strain growth, BacTiter-Glo, 24 h; hit rate 2.2% among 330,000;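 active = inhibition of at least 40%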;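 note: mutant grown at 25 °C; 0% = DMSO wells with yeast and 100% = wells holding no yeast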
# Beta2AR ag CP1: beta2AR agonists via receptor internalization, confirmation, cell-based, FAP fluorogen, flow cytometry, single point, cherry pick 1. percent response (surface receptor), % at 10 µM. AID 540358, 2011. shares compounds with B2AR ag. Am2.2-beta2AR cells, FAP surface receptor; active compounds read low. hit rate 25% among 1,100;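 active = surface receptor percent response at or below 58%, roughly 3 SD from nonfluorescent compounds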
# B2AR FAP counter: fluorescence artifact in beta-2AR agonist FAP counterscreen; shares compounds with B2AR ag; Am2.2 cells, FAP fluorogen flow cytometry; active compounds read low; calls only at 10 µM; 1,100 tested, under 10 active; AID 588765;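 active = percent response below a set limit in fluorescence channel 1 and below 50% in channel 8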
# * = called active by the depositor; i = inactive; nt = no result given; + = active, no number. A selection: hits, their analogues and other compounds. The true share with any hit is near 3.8%.
SMILES,PfHsp90 set2,tim23-1 inh,TIM10 inh,B2AR ag,tim10-1 inh,Beta2AR ag CP1,B2AR FAP counter
CCCOc1ccc(/C=C2/C(=O)ON=C2C)cc1OCC,3.1,35.7,2.3,8.8,4.8,nt,nt
O=C(CCS(=O)(=O)c1ccccc1)Nc1nc2c(s1)COc1ccccc1-2,7.3,41.9,4.2,59.2*,36.8,101.1,i
CNc1ccc([N+](=O)[O-])cc1-c1nc2ccccc2[nH]c1=O,-3.4,-13.2,5.9,61.5*,7.3,91.3,i
COc1cc(OC)nc(NC(=O)CSc2nnc(-c3ccccc3)n2C2CCCCC2)n1,-3.6,15.6,30.2,96.8*,16.0,19.0*,i
Cc1cc(C)cc(C(=O)N(Cc2ccco2)c2c(N)n(Cc3ccccc3)c(=O)[nH]c2=O)c1,nt,16.8,3.1,-0.9,13.9,nt,nt
CC(C)(C)c1csc(NC(=O)C2COc3ccccc3O2)n1 (centres undefined),-22.1,40.4,23.4,2.4,34.9,nt,nt
CN(CC1CCCN(CCc2ccc(F)cc2)C1)C(=O)CCC(N)=O (centres undefined),8.3,-13.6,-3.8,2.2,-13.2,nt,nt
N=c1n(CC(=O)c2ccc([N+](=O)[O-])cc2)c2ccccc2n1Cc1ccc(Cl)cc1,-5.0,-33.6,2.7,91.1*,5.8,36.8*,i
O=C(NC1CC1)c1sc2ccccc2c1Cl,1.5,6.8,-7.5,1.7,4.1,nt,nt
CN(C)c1ccc(C(=O)N/N=C/c2cc(Br)cc(Br)c2O)cc1,nt,31.7,38.9,12.9,25.0,nt,nt
N#Cc1cc([N+](=O)[O-])c(-n2nnc3ccccc32)c([N+](=O)[O-])c1,-6.5,47.3,14.4,55.4*,37.3,103.5,i
O=C(N/N=C/C=C/c1ccccc1)c1cccs1,15.2,42.4,33.4,2.0,-1.8,nt,nt
COC(=O)c1ccccc1NC(=O)COc1ccc(S(=O)(=O)N2CCCC2)cc1C,25.7,-14.0,-22.4,4.8,-28.3,99.3,i
CCc1ccccc1N(C)S(=O)(=O)c1ccc2[nH]cc(C(=O)O)c(=O)c2c1,2.8,0.5,-5.3,76.0*,25.5,84.4,i
N=c1n(CC(=O)c2ccc([N+](=O)[O-])cc2)c2ccccc2n1Cc1ccccc1Cl,14.8,nt,nt,93.5*,nt,24.4*,+
COc1ccc(-c2csc(N3CCN(S(=O)(=O)c4ccc5c(c4)NC(=O)CO5)CC3)n2)cc1,-29.8,-9.6,-47.8,8.7,34.0,nt,nt
CNCC[C@H](Oc1cccc2ccccc12)c1cccs1,13.3,6.5,20.2,49.6*,30.1,102.2,i
COc1ccc(CNC(=O)CN(C(=O)c2snc(C(N)=O)c2N)c2ccc(F)cc2)cc1,-2.0,-7.2,-2.5,47.3*,0.5,86.6,i
CCc1nc(Nc2ccccc2F)c2oc3ccccc3c2n1,5.4,43.1,7.4,-10.9,34.9,nt,nt
Cc1ccc(C(=O)OCC(=O)Nc2nc(-c3ccccc3)cs2)cc1NC(=O)c1ccco1,nt,8.3,18.4,53.7*,12.4,37.6*,i
Cc1ccc(S(=O)(=O)CCC(=O)OCC(=O)N(C)c2ccccc2)cc1,-13.5,nt,nt,-0.8,nt,nt,nt
COc1ccc(-c2ccc(OC)c([C@H]3[C@@H]4C=CCC[C@@]4(C)C(=O)N3Cc3ccccc3)c2)cc1OC,-20.3,33.6,16.2,5.9,25.4,nt,nt
c1ccc(COC2COC3C(OCc4ccccc4)COC23)cc1 (centres undefined),22.2,nt,nt,4.3,nt,nt,nt
C#CCOCCOCCOCCNc1nc(N2CCN(C(=O)C(CCC(=O)O)n3cc(C(N)CC(C)C)nn3)CC2)nc(N2CCN(C(=O)C(Cc3cc4ccccc4[nH]3)n3cc(C(N)Cc4ccc(O)cc4)nn3)CC2)n1 (centres undefined),-3.2,15.5,20.7,1.6,4.7,nt,nt
CN1CCN(CCc2nc3cc(NC(=O)COc4ccccc4)ccc3n2C)CC1,nt,-21.8,15.5,-16.5,-4.2,128.6,i
SMILES,PfHsp90 set2,tim23-1 inh,TIM10 inh,B2AR ag,tim10-1 inh,Beta2AR ag CP1,B2AR FAP counter
COc1cccc(NC(=S)N/N=C2/CCCCc3ccccc32)c1,-8.0,nt,nt,-1.3,nt,nt,nt
CCN1CCN(c2ccc(NC(=O)c3ccc(Br)o3)cc2)CC1,28.3,15.5,9.9,-8.9,7.5,115.4,i
N=c1n(Cc2ccc(Cl)cc2)c2ccccc2n1CC(O)COc1ccccc1 (centres undefined),0.6,23.3,4.7,42.7*,15.6,18.7*,i
Cc1cc(=O)oc2cc(Oc3ncccc3[N+](=O)[O-])ccc12,-37.9,-5.5,-13.3,-0.3,-7.5,nt,nt
NC(=O)c1cc2c3ccccc3ccn2c1-c1ccccc1,15.5,nt,nt,42.5*,nt,101.0,i
C=CCc1c(C)nc(-c2ccccc2)nc1N/N=C/c1ccncc1,-30.8,8.5,-19.1,9.1,-15.2,nt,nt
N=c1n(CC(=O)c2ccc(Br)cc2)c2ccccc2n1Cc1ccccc1,-13.5,6.2,15.7,73.9*,12.6,33.4*,i
O=Cc1ccc(C(=O)OCC(=O)NCc2ccco2)cc1,nt,-3.5,-9.1,2.1,-1.3,nt,nt
C(=C\n1nnc2ccccc21)/c1ccc[nH]1,18.6,22.9,2.5,-0.4,17.4,nt,nt
CC1CN(S(=O)(=O)c2cccc(C(=O)Nc3ccc(S(=O)(=O)NC4=NCCCCC4)cc3)c2)CC(C)O1 (centres undefined),4.1,10.3,-7.5,-0.3,1.6,nt,nt
COC(=O)c1ccc2c(=O)[nH]c(CSc3nc(-c4ccc(F)cc4)cs3)nc2c1,-5.1,6.3,5.7,63.5*,9.1,105.5,i
CCN(CC)c1ccc(S(=O)(=O)N2CCOCC2)cc1NC(=O)COC(=O)C1=COCCO1,-3.4,nt,nt,1.3,nt,nt,nt
COc1cccc2sc3cc(C#CC4(O)CCCCC4)ccc3c(=O)c12,-10.9,38.2,23.1,50.2*,34.5,97.7,i
CN(c1ccc(F)cc1)S(=O)(=O)c1ccc2[nH]cc(C(=O)O)c(=O)c2c1,-6.0,9.5,7.7,-5.3,3.0,nt,nt
CCC(=O)N1CCc2cc(Br)c(S(=O)(=O)CCC(=O)NCCc3ccccc3)cc21,12.1,nt,nt,-7.4,nt,nt,nt
CC1(C)Cc2c(c(N3CCOCC3)nc3sc4c(NCCN)ncnc4c23)CO1,34.0,nt,nt,105.3*,nt,10.5*,i
N/C(=N\O)c1ccc(Cl)cc1Cl,-25.5,-3.5,-3.5,-2.8,-1.3,nt,nt
CS(=O)(=O)N(CC(=O)N1CCCC1)Cc1ccc(Cl)c(Cl)c1,-0.8,-7.3,-6.4,7.1,-0.2,nt,nt
